Hit rate of the full screen: of about 5,500 compounds, about 2,000 (36%) were called active. Not shown: some 18% with an inconclusive outcome. Cut-off read from the data, not from the text of the source: active = normalized growth mostly below about 0.91 (no sharp cut-off); inconclusive = no clear call, values can overlap the other calls; inactive = mostly above about 0.92. The list shows a part of the results.
Experiment: chemical genetic growth profiling, strain panel (AID 1159580);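 note: tested at 20 µM; growth read once vehicle control cultures reached saturation at 30 °C; 1 = growth at the plate median or of vehicle wells; lower values mean less growth of the strain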
Settings: S. cerevisiae deletion strains, growth OD

Measured: normalized growth

CNC(=O)O/N=C\C(C)(C)SC
inactive: locus YAL013W, strain DEP1, hits give low values 1.01 | locus YAL021C, strain ccr4, hits give low values 0.997 | locus YAL026C, strain drs2, hits give low values 1 | locus YAL030W, strain snc1, hits give low values 1 | locus YBL061C, strain skt5, hits give low values 1.01 | locus YBR009C, strain hhf1, hits give low values 0.988 | locus YBR021W, strain FUR4, hits give low values 1.03 | locus YBR023C, strain chs3, hits give low values 1 | locus YBR171W, strain sec66, hits give low values 1.01 | locus YBR229C, strain ROT2, hits give low values 0.996 | locus YBR231C, strain swc5, hits give low values 0.998 | locus YBR279W, strain paf1, hits give low values 1.01 | locus YCL011C, strain gbp2, hits give low values 1.01 | locus YCL016C, strain dcc1, hits give low values 1.01 | locus YCL029C, strain bik1, hits give low values 0.987 | locus YCL061C, strain MRC1, hits give low values 1.01 | locus YCL069W, strain vba3, hits give low values 1.01 | locus YCR088W, strain abp1, hits give low values 1 | locus YDL005C, strain med2, hits give low values 1 | locus YDL035C, strain GPR1, hits give low values 1.02 | locus YDL040C, strain nat1, hits give low values 0.99 | locus YDL074C, strain BRE1, hits give low values 1.08 | locus YDL101C, strain DUN1, hits give low values 1.01 | locus YDL134C, strain PPH21, hits give low values 1.01 | locus YDL185W, strain tfp1, hits give low values 0.99 | locus YDL192W, strain arf1, hits give low values 0.994 | locus YDR001C, strain nth1, hits give low values 1.01 | locus YDR069C, strain doa4, hits give low values 0.999 | locus YDR101C, strain arx1, hits give low values 0.986 | locus YDR137W, strain rgp1, hits give low values 1.02 | locus YDR150W, strain NUM1, hits give low values 1.01 | locus YDR159W, strain sac3, hits give low values 0.965 | locus YDR162C, strain NBP2, hits give low values 1.01 | locus YDR195W, strain ref2 0.964 | locus YDR297W, strain sur2, hits give low values 0.999 | locus YDR318W, strain mcm21, hits give low values 0.993 | locus YDR334W, strain swr1, hits give low values 1.01 | locus YDR335W, strain msn5, hits give low values 1.01 | locus YDR388W, hits give low values 0.985 | locus YDR392W, strain spt3, hits give low values 0.886 | locus YDR502C, strain sam2, hits give low values 1 | locus YEL003W, strain gim4, hits give low values 1.01 | locus YEL037C, strain rad23, hits give low values 1.01 | locus YEL061C, strain CIN8 (second series), hits give low values 1.01 | locus YEL061C, strain CIN8, hits give low values 1 | locus YER015W, strain faa2, hits give low values 1.02 | locus YER016W, strain bim1, hits give low values 1.01 | locus YER110C, hits give low values 0.983 | locus YER111C, strain swi4, hits give low values 1.02 | locus YER155C, strain BEM2 (second series), hits give low values 0.995 | locus YER155C, strain BEM2, hits give low values 0.998 | locus YER167W, strain BCK2, hits give low values 1.02 | locus YFR010W, strain ubp6, hits give low values 0.998 | locus YGL078C, strain dbp3, hits give low values 0.986 | locus YGL086W, strain mad1, hits give low values 0.987 | locus YGL167C, strain pmr1, hits give low values 0.995 | locus YGL173C, strain kem1, hits give low values 0.997 | locus YGL227W, strain vid30, hits give low values 1.01 | locus YGL240W, strain doc1, hits give low values 0.972 | locus YGL248W, strain PDE1, hits give low values 1.01 | locus YGL253W, strain hxk2, hits give low values 0.997 | locus YGR078C, strain PAC10, hits give low values 1.01 | locus YGR135W, strain pre9, hits give low values 1 | locus YGR229C, strain SMI1, hits give low values 1.03 | locus YGR252W, strain gcn5, hits give low values 0.98 | locus YHR013C, strain ard1, hits give low values 0.971 | locus YHR027C, strain rpn1, hits give low values 1 | locus YHR030C, strain SLT2, hits give low values 0.984 | locus YHR079C, strain IRE1 (second series), hits give low values 0.988 | locus YHR094C, strain hxt1, hits give low values 0.983 | locus YHR129C, strain ARP1, hits give low values 1.02 | locus YHR142W, strain chs7, hits give low values 1 | locus YHR200W, strain rpn10, hits give low values 0.98 | locus YIL066C, strain RNR3, hits give low values 1.03 | locus YIL073C, strain SPO22, hits give low values 0.995 | locus YIL125W, strain kgd1, hits give low values 0.997 | locus YIR030C, strain dcg1, hits give low values 0.992 | locus YJL092W, strain hpr5, hits give low values 1.01 | locus YJL095W, strain BCK1 (second series), hits give low values 1 | locus YJL095W, strain BCK1, hits give low values 1.03 | locus YJL115W, strain asf1, hits give low values 1.02 | locus YJL129C, strain trk1, hits give low values 1.01 | locus YJL134W, strain LCB3, hits give low values 1 | locus YJL154C, strain vps35, hits give low values 1.02 | locus YJL164C, strain tpk1, hits give low values 1.01 | locus YJL166W, strain qcr8, hits give low values 1 | locus YJL168C, strain set2, hits give low values 0.98 | locus YJL187C, strain SWE1 (second series), hits give low values 1.01 | locus YJL187C, strain SWE1, hits give low values 0.998
